# Results filed as inconclusive are left out. The source made the active and inactive calls. The calls were made as follows, unless noted: active = hit-call score of the fitted dose curve at least 0.9, where 1 is the maximum; inactive = score below 0.9.
# Key:
# [1] = CCTE_Shafer_MEA_acute_burst_number: CCTE's Neural Acute Assay for Single-Electrode Bursts, Shafer Lab (AID 2284013)
# How it was run: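 Primary rat cortical neurons on 16-electrode MEA wells, treated on DIV 13 or 15 with compound at 0.03-40 uM. Single-electrode burst count from 40-min recordings at 37 C before and after exposure; percent change from baseline per well, DMSO negative control.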
# [2] = CCTE_Shafer_MEA_acute_burst_duration_mean: CCTE's Neural Acute Assay for Mean Burst Duration, Shafer Lab (AID 2284014);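 also: hits are decreases in mean burst duration relative to DMSO controls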
# How it was run: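 Rat primary cortical neurons on 48-well MEA, treated at DIV 13 or 15 with 0.03-40 uM in at least 3 wells. Value is percent change in mean burst duration, comparing 40 min recordings at 37 C before and during exposure.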
# [3] = CCTE_Shafer_MEA_acute_per_burst_spike_number_mean: CCTE's Neural Acute Assay for Average Number of Spikes Per Burst, Shafer Lab (AID 2284015);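 also: hits are decreases in mean spikes per burst versus baseline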
# How it was run: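 Percent change in mean spikes per single-electrode burst is compared between a 40 min baseline and a 40 min recording with compound (0.03-40 uM). Cultures were rat cortical neurons on MEA plates at DIV 13 or 15, recorded at 37 C, with DMSO as the negative control.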
# [4] = CCTE_Shafer_MEA_acute_burst_percentage_std: CCTE's Neural Acute Assay for Standard Deviation of Burst Percentage, Shafer Lab (AID 2284018);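 also: fitted in the negative direction so actives lower burst percentage SD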
# How it was run: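 Rat primary cortical neurons on 48-well MEAs, DIV 13 or 15, 37 C. 40-min baseline then 40-min recording with compound (0.03-40 uM); well-level SD of per-electrode burst spike percentage, expressed as percent change from baseline.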
# [5] = CCTE_Shafer_MEA_acute_per_network_burst_spike_number_mean: CCTE's Neural Acute Assay for Average Number of Spikes in a Network Burst, Shafer Lab (AID 2284019);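 as to AC50: curve fitted for loss of signal so actives reduce spikes per network burst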
# How it was run: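 Rat primary cortical neurons on 48-well MEA at DIV 13 or 15, 37 C; compounds 0.03-40 uM, at least three wells each. 40-min baseline then 40-min exposure recording; percent change in mean spikes per network burst.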
# [6] = CCTE_Shafer_MEA_acute_per_network_burst_spike_number_std: CCTE's Neural Acute Assay for Standard Deviation of Number of Spikes in a Network Burst, Shafer Lab (AID 2284020);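 also: fitted for decrease in spike-number SD versus DMSO so actives lower it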
# How it was run: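 Rat primary cortical neurons on 48-well MEA (16 electrodes/well), treated DIV 13 or 15 at 0.03-40 uM, ≥3 wells per compound. 40 min recordings at 37 C before and after dosing; value is percent change in network-burst spike-number SD, negative direction vs DMSO.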
# [7] = CCTE_Shafer_MEA_acute_per_network_burst_electrodes_number_mean: CCTE's Neural Acute Assay for Mean Number of Electrodes in a Network Burst, Shafer Lab (AID 2284021);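 also: curves fitted for decreases only so hits reduce electrodes per burst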
# How it was run: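 Primary rat cortical networks, mwMEA, 37 C. 20 min stabilization, 40 min baseline, compound 0.03-40 uM, 40 min re-record. Wells need >=10 active electrodes; percent change per well, negative fitting direction.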
# [8] = CCTE_Harrill_HTTr_Viability_MCF7: CCTE's 6-hour Cell Viability Assessment for the High-Throughput Transcriptomics (HTTr) Platform, in MCF-7 cells cultured in DMEM + 10% fetal bovine serum, Harrill Lab (AID 2284010)
# How it was run: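 MCF-7 cells in DMEM + 10% FBS, 384-well, exposed 6 h to an eight-point dilution series. Membrane integrity scored by high-content imaging of propidium iodide exclusion; bidirectional fit versus DMSO.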
# [9] = CCTE_Harrill_HTTr_Apoptosis_MCF7: CCTE's 6-hour Apoptosis Assessment for the High-Throughput Transcriptomics (HTTr) Platform, in MCF-7 cells cultured in DMEM + 10% fetal bovine serum, Harrill Lab (AID 2284011)
# How it was run: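 MCF-7 (DMEM + 10% FBS), 384-well; 8-pt dilution series, 6 h chemical exposure; caspase-3/7 activation via CellEvent Caspase 3/7 Green, HCI; bidirectional fit vs DMSO.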
# [10] = CCTE_Harrill_HTTr_CellCount_MCF7: CCTE's Cell Proliferation Assessment for the High-Throughput Transcriptomics (HTTr) Platform, Harrill Lab (AID 2284012; active = hit-call score of the fitted dose curve at least 0.9, where 1 is the maximum;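 also: cells exposed to compound for six hours; intended direction is loss of nuclei count meaning fewer cells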)
# How it was run: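 MCF7 cells exposed 6 hours to an eight-point dilution series; Hoechst-stained nuclei counted by high-content imaging. Bidirectional curve fitting against DMSO baseline.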
smiles,measurement,setting,value
COP(=O)(CCC(=O)NCO)OC,outcome,[1],inactive
same,outcome,[2],inactive
same,AC50,[3],0.145 µM (active)
same,outcome,[4],inactive
same,outcome,[5],inactive
same,outcome,[6],inactive
same,outcome,[7],inactive
Cc1c([N+](=O)[O-])cc2c(c1[N+](=O)[O-])C(C)(C)CC2(C)C,outcome,[8],inactive
same,outcome,[9],inactive
same,outcome,[10],inactive
C/C(=N\NC(=O)Nc1cc(F)cc(F)c1)c1ncccc1C(=O)O,outcome,[8],inactive
same,outcome,[9],inactive
same,outcome,[10],inactive
ClC1=C(Cl)C2(Cl)C3C(Cl)C(Cl)CC3C1(Cl)C2(Cl)Cl (stereo not given),outcome,[8],inactive
same,outcome,[9],inactive
same,outcome,[10],inactive
same,outcome,[1],inactive
same,outcome,[2],inactive
same,outcome,[3],inactive
same,outcome,[4],inactive
same,AC50,[5],309 nM (active)
same,outcome,[6],inactive
same,outcome,[7],inactive
O=C(O)C(Cl)Cl,outcome,[8],inactive
same,outcome,[9],inactive
same,outcome,[10],inactive
CCCCN(CC)C(=O)SCCC,outcome,[8],inactive
same,outcome,[9],inactive
same,outcome,[10],inactive
Cc1ccc(N)cc1N,outcome,[8],inactive
same,outcome,[9],inactive
same,outcome,[10],inactive
same,outcome,[1],inactive
same,outcome,[2],inactive
same,outcome,[3],inactive
same,outcome,[4],inactive
same,outcome,[5],inactive
same,outcome,[6],inactive
same,outcome,[7],inactive
COCCOCCO,outcome,[8],inactive
same,outcome,[9],inactive
same,outcome,[1],inactive
same,outcome,[2],inactive
same,outcome,[3],inactive
same,outcome,[4],inactive
same,outcome,[5],inactive
same,outcome,[6],inactive
same,outcome,[7],inactive
CSC(C)(C)C=NO,outcome,[8],inactive
same,outcome,[9],inactive
same,outcome,[10],inactive
CCOc1ccc(C(C)(C)COCc2cccc(Oc3ccccc3)c2)cc1,outcome,[8],inactive
same,outcome,[9],inactive
same,outcome,[10],inactive
same,outcome,[1],inactive
same,outcome,[2],inactive
same,outcome,[3],inactive
same,outcome,[4],inactive
same,outcome,[5],inactive
same,outcome,[6],inactive
same,outcome,[7],inactive
CCOS(=O)(=O)OCC,outcome,[8],inactive
same,outcome,[9],inactive
same,outcome,[10],inactive
CCOP(=S)(Oc1ccc([N+](=O)[O-])cc1)c1ccccc1 (stereo not given),outcome,[8],inactive
same,outcome,[9],inactive
same,outcome,[10],inactive
same,outcome,[1],inactive
same,outcome,[2],inactive
same,outcome,[3],inactive
same,outcome,[4],inactive
same,outcome,[5],inactive
same,outcome,[6],inactive
same,outcome,[7],inactive
O=C(O)C1C(C(=O)O)C2(Cl)C(Cl)=C(Cl)C1(Cl)C2(Cl)Cl (stereo not given),outcome,[8],inactive
same,outcome,[9],inactive
same,outcome,[10],inactive
same,outcome,[1],inactive
same,outcome,[2],inactive
same,outcome,[3],inactive
same,outcome,[4],inactive
same,outcome,[5],inactive
same,outcome,[6],inactive
same,outcome,[7],inactive
ClC(Cl)(Cl)c1ccccc1,outcome,[8],inactive
same,outcome,[9],inactive
same,outcome,[10],inactive
same,outcome,[1],inactive
same,outcome,[2],inactive
same,outcome,[3],inactive
same,outcome,[4],inactive
same,outcome,[5],inactive
same,outcome,[6],inactive
same,outcome,[7],inactive
Cc1cccc(N)c1,outcome,[8],inactive
same,outcome,[9],inactive
same,outcome,[10],inactive
CC1(C)CN=C(NN=C(/C=C/c2ccc(C(F)(F)F)cc2)/C=C/c2ccc(C(F)(F)F)cc2)NC1,outcome,[8],inactive
same,outcome,[9],inactive
same,outcome,[10],inactive
c1cc2c3c(cccc3c1)CC2,outcome,[8],inactive
same,outcome,[9],inactive
same,outcome,[10],inactive
CCOC(=O)c1ccccc1C(=O)OCC,outcome,[8],inactive
same,outcome,[9],inactive
same,outcome,[10],inactive
CCCCC(CC)COC(=O)c1c(Br)c(Br)c(Br)c(Br)c1C(=O)OCC(CC)CCCC (stereo not given),outcome,[8],inactive
same,outcome,[9],inactive
same,outcome,[10],inactive
O=P(OCC(Br)CBr)(OCC(Br)CBr)OCC(Br)CBr (stereo not given),outcome,[8],inactive
same,outcome,[9],inactive
same,outcome,[10],inactive
CC(C)(C)c1ccc(O)cc1,outcome,[8],inactive
same,outcome,[9],inactive
same,outcome,[10],inactive
CCCCC(CC)COP(=O)(Oc1ccccc1)Oc1ccccc1 (stereo not given),outcome,[8],inactive
same,outcome,[9],inactive
same,outcome,[10],inactive
same,outcome,[1],inactive
same,outcome,[2],inactive
same,outcome,[3],inactive
same,AC50,[4],15 µM (active)
same,outcome,[5],inactive
same,outcome,[6],inactive
same,outcome,[7],inactive
CC(C)(C)OOC(C)(C)C,outcome,[8],inactive
same,outcome,[9],inactive
same,outcome,[10],inactive
CCC(C)(C)c1ccc(O)cc1,AC50,[1],0.283 µM (active)
same,outcome,[2],inactive
same,outcome,[3],inactive
same,outcome,[4],inactive
same,outcome,[5],inactive
same,AC50,[6],8.27 µM (active)
CC(C)(C)N(NC(=O)c1ccc(Cl)cc1)C(=O)c1ccccc1,outcome,[8],inactive
same,outcome,[9],inactive
same,outcome,[10],inactive
CCC1(c2ccccc2)C(=O)N=C(O)NC1=O (stereo not given),outcome,[8],inactive
same,outcome,[9],inactive
same,outcome,[10],inactive
same,outcome,[1],inactive
same,outcome,[2],inactive
same,outcome,[3],inactive
same,outcome,[4],inactive
same,outcome,[5],inactive
same,outcome,[6],inactive
same,outcome,[7],inactive
Nc1ccc2ccccc2c1,outcome,[8],inactive
same,outcome,[9],inactive
same,outcome,[10],inactive
same,outcome,[1],inactive
same,outcome,[2],inactive
same,outcome,[3],inactive
same,outcome,[4],inactive
same,outcome,[5],inactive
same,outcome,[6],inactive
same,outcome,[7],inactive
CC(C)(C)c1ccccc1OP(=O)(Oc1ccccc1)Oc1ccccc1,AC50,[1],1.23 µM (active)
same,outcome,[2],inactive
same,AC50,[3],7.23 µM (active)
same,AC50,[4],5 µM (active)
same,outcome,[5],inactive
same,AC50,[6],5 µM (active)
same,AC50,[7],5 µM (active)
CC(Cc1ccc(OCC(=O)O)cc1)NCC(O)c1csc(C(F)(F)F)n1 (stereo not given),outcome,[8],inactive
same,outcome,[9],inactive
same,outcome,[10],inactive
c1ccc2c(c1)Nc1ccccc1S2,outcome,[8],inactive
same,outcome,[9],inactive
same,outcome,[10],inactive
same,AC50,[1],3.97 µM (active)
same,AC50,[2],34.9 µM (active)
same,outcome,[3],inactive
same,outcome,[4],inactive
same,outcome,[5],inactive
same,AC50,[6],27.3 µM (active)
same,AC50,[7],7.45 µM (active)
CC(O)C#N (stereo not given),outcome,[8],inactive
same,outcome,[9],inactive
same,outcome,[10],inactive

# — PubChem BioAssay (EPA / NIEHS)
